Data on nine molecules can be found in PubChem BioAssay (NCI).

Where “and” joins values, the source holds several entries; their conditions need not be identical. Equal entries are not always repeated. This is part of a sample that, as a whole, favours compounds with a hit. Of some 83,000 tested, about 20% had one in any assay.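 Growth was measured after 48 h exposure to one concentration of compound in 96-well plates. Values under 10 count as active.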 Calls of active or inactive are those of the source.

Experiment in all cases: NCI-60 one-dose screen, 48 h (100 = growth as untreated, 0 = no growth, -100 = all killed)
One experiment has as its system HT29 colon. Conditions: 10 µM unless noted.
The next experiment concerns SNB-75 CNS. Conditions: 10 µM unless noted.
The test system of a further experiment is SNB-19 CNS. Conditions: 10 µM unless noted.
A further experiment has as its system U251 CNS. The following applies: 10 µM unless noted.
The test system of the next experiment is PC-3 prostate. Conditions: 10 µM unless noted.
The test system of a further experiment is SK-MEL-5 melanoma. The following applies: 10 µM unless noted.
A further experiment deals with UACC-62 melanoma.
Another experiment has as its system LOX IMVI melanoma. Conditions: 10 µM unless noted.
A further experiment concerns SK-MEL-28 melanoma. The following applies: 10 µM.
The next experiment has as its system SK-MEL-2 melanoma. The following applies: 10 µM unless noted.
In the next experiment the test system is SN12C renal. The following applies: 10 µM unless noted.
The subject of another experiment is UO-31 renal. The following applies: 10 µM unless noted.
A further experiment relates to ACHN renal. The following applies: 10 µM unless noted.
In another experiment the test system is A498 renal. The following applies: 10 µM unless noted.
A further experiment relates to HL-60(TB) leukemia. The following applies: 10 µM unless noted.
The next experiment concerns CCRF-CEM leukemia. The following applies: 10 µM unless noted.
The subject of the next experiment is MOLT-4 leukemia. Conditions: 10 µM unless noted.
The test system of a further experiment is RPMI-8226 leukemia. The following applies: 10 µM unless noted.
The subject of the next experiment is OVCAR-8 ovarian. Conditions: 10 µM.
Another experiment relates to EKVX NSCLC. Conditions: 10 µM unless noted.

`Oc1cc[c]([Hg][Cl])cc1`: the growth with HT29 colon is 100% (inactive); in the experiment with SNB-75 CNS it was 92.3% (inactive); in the experiment on SNB-19 CNS, 100% (inactive); with U251 CNS, 85.9% (inactive); in the experiment with PC-3 prostate, 99.7% (inactive); with SK-MEL-5 melanoma it was 74.5% (inactive). The growth in the experiment on UACC-62 melanoma (10 µM) was 92.1% (inactive); in the experiment with LOX IMVI melanoma, 71.3% (inactive); with SK-MEL-28 melanoma, 74.5% (inactive); in the experiment on SK-MEL-2 melanoma, 70.2% (inactive); in the experiment with SN12C renal it was 98.9% (inactive); with UO-31 renal it was 100% (inactive). Further, the growth in the experiment with ACHN renal is 99% (inactive); in the experiment with A498 renal, 107% (inactive); with HL-60(TB) leukemia it was 102% (inactive); with CCRF-CEM leukemia it was 55.2% (inactive); in the experiment with MOLT-4 leukemia, 65.2% (inactive); with RPMI-8226 leukemia, 91.2% (inactive). For the same molecule, the growth in the experiment with OVCAR-8 ovarian was 105% (inactive).
As for `CC(=O)O[C@H]1C[C@@H]2OC3C=C(C)CCC3(C)[C@@]1(C)[C@@]21CO1` (some centres not stated), the growth in the experiment with HT29 colon was -32.2% (active) and -30.6% (active); in the experiment on SNB-75 CNS it was 11.2% (inactive) and -18.3% (active); with SNB-19 CNS it was -0.212% (active) and 0.0305% (active); in the experiment on U251 CNS it was -8.47% (active) and -17.4% (active); in the experiment with PC-3 prostate it was -2.24% (active) and -4.21% (active); in the experiment with SK-MEL-5 melanoma, -47.8% (active) and -66.8% (active). In addition, the growth in the experiment with UACC-62 melanoma (10 µM) was -16.6% (active) and -10.1% (active); in the experiment with LOX IMVI melanoma, -58.9% (active) and -21.5% (active); in the experiment on SK-MEL-28 melanoma, -24.3% (active) and -29.8% (active); in the experiment on SK-MEL-2 melanoma, -72.2% (active) and -53.9% (active); with EKVX NSCLC it was -13.7% (active) and -15.6% (active); in the experiment on SN12C renal, -9.69% (active) and 0.846% (active). The growth with UO-31 renal was -5.32% (active) and -11.9% (active); in the experiment on ACHN renal, -34.8% (active) and -29.9% (active); with A498 renal, -38.7% (active); in the experiment on HL-60(TB) leukemia, -42% (active); with CCRF-CEM leukemia, 2.26% (active); in the experiment on MOLT-4 leukemia, -15.6% (active) and -30.2% (active). Also, the growth with RPMI-8226 leukemia is -16.3% (active) and -26.9% (active); in the experiment with OVCAR-8 ovarian, -9.39% (active) and -19.9% (active).
Regarding `O=C(O)c1ccccc1.[Ag]`, the growth in the experiment with HL-60(TB) leukemia was 113% (inactive).
For the molecule `CC[C@@]1(O)C[C@H](OC2CC(N(C)C)C(O)C(C)O2)c2c(O)c3c(c(O)c2[C@H]1OC1CC(N(C)C)C(O)C(C)O1)C(=O)c1cccc(O)c1C3=O` (some centres not stated), the growth is -39% (active) in the experiment with HT29 colon; -94.6% (active) with SNB-75 CNS; 5.62% (active) in the experiment with SNB-19 CNS; -21.9% (active) with U251 CNS; -61.8% (active) in the experiment on PC-3 prostate; -89% (active) in the experiment with SK-MEL-5 melanoma. Further, the growth in the experiment with UACC-62 melanoma (10 µM) was -63.2% (active); in the experiment with LOX IMVI melanoma, -36.2% (active); with SK-MEL-2 melanoma, -54.5% (active); with EKVX NSCLC, 4.27% (active); in the experiment on SN12C renal it was 11.4% (inactive); in the experiment with UO-31 renal it was -33.9% (active). In addition, the growth in the experiment with ACHN renal is -31% (active); in the experiment with A498 renal, -68% (active); in the experiment with HL-60(TB) leukemia it was -34.3% (active); with CCRF-CEM leukemia, -37.7% (active); in the experiment on MOLT-4 leukemia it was -10.5% (active); in the experiment with RPMI-8226 leukemia it was -50.6% (active).
As to `Cc1cc(N=Nc2ccccc2C)ccc1N`, the growth in the experiment on HT29 colon is 103% (inactive); in the experiment on SNB-75 CNS it was 42.5% (inactive); in the experiment with SNB-19 CNS, 69.7% (inactive); with U251 CNS it was 74.9% (inactive); in the experiment with SK-MEL-5 melanoma, 79.3% (inactive); in the experiment with UACC-62 melanoma (10 µM), 74% (inactive). Besides, the growth was 71.5% (inactive) with LOX IMVI melanoma; 99.4% (inactive) in the experiment on SK-MEL-28 melanoma; 127% (inactive) in the experiment on SK-MEL-2 melanoma; 71.9% (inactive) in the experiment with EKVX NSCLC; 28.9% (inactive) in the experiment with SN12C renal; 19.3% (inactive) in the experiment with UO-31 renal. Also, the growth with ACHN renal was 85.3% (inactive); in the experiment on HL-60(TB) leukemia, 8.96% (active); in the experiment on CCRF-CEM leukemia, 4.33% (active); with MOLT-4 leukemia, 29.3% (inactive); with RPMI-8226 leukemia, 17.5% (inactive); with OVCAR-8 ovarian, 82.1% (inactive).
For `CC1CCC2(NC1)OC1CC3C4CCC5CC(OC6OC(CO)C(OC7OC(CO)C(O)C(OC8OCC(O)C(O)C8O)C7OC7OC(CO)C(O)C(O)C7O)C(O)C6O)CCC5(C)C4CCC3(C)C1C2C` (configuration not stated), in the experiment on UACC-62 melanoma (100 µM), the growth is -77.3% (active) and -86.4% (active).
Turning to `NCCc1ccc(OCc2ccccc2)c(OCc2ccccc2)c1`, the growth with HT29 colon was 55% (inactive); in the experiment with SNB-75 CNS it was 63.9% (inactive); with SNB-19 CNS it was 94.5% (inactive); in the experiment on U251 CNS, 44.3% (inactive); with PC-3 prostate, 74.1% (inactive); with SK-MEL-5 melanoma, 89.3% (inactive). Also, the growth in the experiment with UACC-62 melanoma (10 µM) was 95.9% (inactive); in the experiment on LOX IMVI melanoma it was 63.2% (inactive); with SK-MEL-28 melanoma it was 97.3% (inactive); in the experiment with SK-MEL-2 melanoma, 87.4% (inactive); in the experiment on SN12C renal it was 86.6% (inactive); with UO-31 renal it was 51.2% (inactive). Further, the growth was 71.1% (inactive) in the experiment with ACHN renal; 79% (inactive) with A498 renal; 51.4% (inactive) in the experiment with HL-60(TB) leukemia; 78.1% (inactive) in the experiment on MOLT-4 leukemia; 69.7% (inactive) in the experiment with RPMI-8226 leukemia; 79.3% (inactive) in the experiment on OVCAR-8 ovarian.
`CC[n+]1c(-c2ccccc2)c2cc(N)ccc2c2ccc(N)cc21`: the growth in the experiment with HT29 colon is 9.77% (active); in the experiment with SNB-75 CNS, -88.5% (active); with SNB-19 CNS, -5.17% (active); in the experiment with U251 CNS, -2.55% (active); in the experiment on PC-3 prostate, 20.9% (inactive); in the experiment with UACC-62 melanoma (10 µM), -81.3% (active). Besides, the growth in the experiment with LOX IMVI melanoma was 13.5% (inactive); in the experiment on SK-MEL-28 melanoma, -42.9% (active); with SK-MEL-2 melanoma, -60.1% (active); with EKVX NSCLC, 1.88% (active); with SN12C renal, -16.5% (active); with UO-31 renal, 63.5% (inactive). The growth is 54.4% (inactive) in the experiment on ACHN renal; 60.4% (inactive) in the experiment on A498 renal; 23.7% (inactive) in the experiment with HL-60(TB) leukemia; 27.5% (inactive) with CCRF-CEM leukemia; 23.7% (inactive) in the experiment on MOLT-4 leukemia; 7.63% (active) in the experiment on RPMI-8226 leukemia. In addition, the growth in the experiment with OVCAR-8 ovarian is 18.6% (inactive).
Turning to `CCC1(O)CC(OC2CC(N(C)C)C(OC3CC4OC5CC(=O)C(C)OC5OC4C(C)O3)C(C)O2)c2c(cc3c(c2O)C(=O)c2c(O)ccc(O)c2C3=O)C1C(=O)OC` (configuration not stated), the growth is -36.4% (active) with HT29 colon; -98% (active) in the experiment with SNB-75 CNS; 0.801% (active) in the experiment with SNB-19 CNS; -18.4% (active) in the experiment with U251 CNS; -63.5% (active) with PC-3 prostate; -87.3% (active) with SK-MEL-5 melanoma. In addition, the growth with UACC-62 melanoma (10 µM) was -72.5% (active); in the experiment on LOX IMVI melanoma, -22.7% (active); in the experiment on SK-MEL-2 melanoma, -54.8% (active); with EKVX NSCLC, 1.67% (active); in the experiment with SN12C renal, 13.4% (inactive); in the experiment with UO-31 renal it was -39.6% (active). Besides, the growth was -17.6% (active) with ACHN renal; -71.4% (active) in the experiment with A498 renal; -41.6% (active) in the experiment on HL-60(TB) leukemia; -31.2% (active) in the experiment with CCRF-CEM leukemia; -9.49% (active) in the experiment on MOLT-4 leukemia; -53% (active) in the experiment with RPMI-8226 leukemia.
